Data reported in ChEMBL document CHEMBL3433997, “St. Jude Leishmania screening dataset” (2016).

Key:
Assay type in all cases: functional
[1] = biological target: Solute carrier family 2, facilitated glucose transporter member 1 (Homo sapiens) (UniProt P11166); assay: ST_JUDE_LEISH: Cytotoxicity at 2uM final concentration against transgenic Leishmania Mexicana promastigotes LmGLUT1 that are glucose transport deficient and complemented with the human glucose transporter GLUT1. Activity is measured by DNA content using SYBR green in vitro
[2] = biological target: Hexose transporter 1 (Plasmodium falciparum) (UniProt O97467); assay: ST_JUDE_LEISH: Cytotoxicity at 2uM final concentration against transgenic Leishmania Mexicana promastigotes LmPfHT that are glucose transport deficient and complemented with the Plasmodium falciparum hexose transporter. Activity is measured by DNA content using SYBR green in vitro
[3] = biological target: Glucose transporter (Leishmania mexicana) (UniProt O61059); assay: ST_JUDE_LEISH: Cytotoxicity at 2uM final concentration against transgenic Leishmania Mexicana promastigotes LmGT2 that are glucose transport deficient and complemented with the L. Mexicana glucose transporter 2. Activity is measured by DNA content using SYBR green in vitro

Chain of Solute carrier family 2, facilitated glucose transporter member 1 (Homo sapiens) (P11166 whole entry): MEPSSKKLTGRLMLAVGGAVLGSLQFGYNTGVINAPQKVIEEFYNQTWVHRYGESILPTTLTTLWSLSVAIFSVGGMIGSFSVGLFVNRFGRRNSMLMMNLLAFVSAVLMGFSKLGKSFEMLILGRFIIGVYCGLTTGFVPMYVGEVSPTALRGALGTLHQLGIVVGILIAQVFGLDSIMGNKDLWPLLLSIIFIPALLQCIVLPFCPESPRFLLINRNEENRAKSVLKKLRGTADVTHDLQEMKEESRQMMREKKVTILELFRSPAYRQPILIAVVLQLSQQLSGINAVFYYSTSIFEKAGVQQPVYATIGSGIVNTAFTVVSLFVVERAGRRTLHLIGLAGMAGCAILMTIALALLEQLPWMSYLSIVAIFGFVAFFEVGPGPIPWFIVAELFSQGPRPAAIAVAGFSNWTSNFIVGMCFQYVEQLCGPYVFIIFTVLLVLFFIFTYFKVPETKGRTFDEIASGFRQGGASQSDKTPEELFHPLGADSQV

Structure (SMILES)	inhibition [1] [%]	inhibition [2] [%]	inhibition [3] [%]
COc1ccc(CN(C)CCCc2ccc(NC(=O)c3cccc4c(=O)c5cccc(F)c5[nH]c34)cc2)cc1OC	14.2	9.74	10.1
Nc1ccc2[nH]cc(C3CCN(CC4CCN(C(=O)/C=C/c5ccc(Cl)c(Cl)c5)CC4)CC3)c2n1	2.32	1.93	-0.49
COc1cc(C=NNc2ccnc3cc(Cl)ccc23)ccc1O	2.02	2.62	3.46
Cc1cc(N2CCC(N(C)C)C2)nc(Nc2ccc(Cl)cc2)n1 (stereo not drawn)	4.11	3.16	4.87
NS(=O)(=O)c1cccc(N/C=C2\C(=O)Nc3ccc(S(=O)(=O)Cc4c(Cl)cccc4Cl)cc32)c1	4.04	0.57	3.06
CCN(CCN(C)C)Cc1ccc(-c2ccc(NS(=O)(=O)c3cccc(Cl)c3)cc2)cc1	7.37	0.64	-1.5
O=C(c1ccccc1NN=C1C(=O)N(c2ccccc2)N=C1c1ccccc1)N1CCOCC1	-1.67	1.67	8.03
CCCN1CCC2(CC1)NC(C(=O)NCCC(C)C)Cc1c2[nH]c2cc(Cl)ccc12 (stereo not drawn)	6.25	6.94	2.82
COc1ccc(S(=O)(=O)NCC2CCCN(CCCCCNC(=O)/C=C/c3ccc(Cl)c(Cl)c3)C2)cc1 (stereo not drawn)	0.97	0.66	3.47
N=C(N)NN=Cc1ccccc1OCc1ccccc1Cl	-0.49	2.44	0.38
Cc1ccc(Cn2cnc3cc(C(=O)Nc4ccc(-c5ccc(CN(C)C)cc5)cc4)ccc3c2=O)o1	5.55	2.88	3.84
Cc1cc(C(=O)CSc2nc3ccccc3n2-c2ccccc2)c(C)n1C1CCS(=O)(=O)C1 (stereo not drawn)	0.82	-1.32	0.44
CCOc1ccc(C(=O)N2CCOC(CCN3CCC(c4ccccc4)CC3)(c3ccc(Cl)c(Cl)c3)C2)cc1 (stereo not drawn)	3.91	3.91	4.6
N#Cc1ccc(C=CC(=O)NC2CCC(CCN3CCc4ccc(-c5cnccn5)cc4CC3)CC2)cc1 (stereo not drawn)	4.1	2.97	0.59
C=CCn1c(C)cc(C(=O)COc2ccc(S(=O)(=O)N3CCOCC3)cc2[N+](=O)[O-])c1C	2.97	0.91	0.84
COc1cc(-c2cc(-c3ccc(OCCN(C)C)cc3)[nH]c2-c2ccncc2)ccc1Cl	0.75	0.72	2.28
Cc1ccc(NC(=O)c2ccc(CN3CCCN(CC4CCCCC4)CC3)cc2)cc1	7.01	8.37	9.64
Cn1c(Nc2cc(C(C)(C)C)on2)nc2cc(Nc3ccnc(Nc4cccc(CS(C)(=O)=O)c4)n3)ccc21	0.14	2.81	-0.39
Cc1cc(OCC(=O)Nc2ccc(-c3nc4ccccc4[nH]3)cc2)cc(C)c1Cl	0.45	2	-0.9
COc1cc(Nc2nccc(N3CCC(NC(=O)Nc4cccc(C(C)=O)c4)C3)n2)cc(OC)c1OC (stereo not drawn)	2.52	2.96	3.92
Cc1cccc2nc(-c3ccc(-c4cccc(CNCCc5ccncc5)c4)cc3)[nH]c12	5.55	3.23	0.92
COc1ccc(C2CC(c3cccs3)=NN2C(=O)CNc2cccc(C#N)c2)cc1OC (stereo not drawn)	7.28	14.4	2.41
CNC(=O)COC(=O)c1c2c(nc3ccccc13)C(=Cc1ccc3c(c1)OCO3)CCC2	1.88	-1.19	0.04
CCCc1cccc(OC)c1OCCCON1C(N)=NC(N)=NC1(C)C	-2.03	-0.29	0.81

Structure (SMILES)	inhibition [1] [%]	inhibition [2] [%]	inhibition [3] [%]
COc1ccc(-c2csc(N(CCCN(C)C)C(=O)c3cc4c(C)nn(-c5ccccc5)c4s3)n2)cc1	0.66	-0.63	2.84
N#Cc1cccc(NC(=O)Nc2cccc(-c3ccc(-c4nc5cc(C(F)(F)F)ccc5[nH]4)cc3)c2)c1	2.29	2.13	-7.53
O=C(NCCN1CCCCC1)c1cccc(Nc2nccc(Nc3ccc(Oc4ccccc4)cc3)n2)c1	-0.01	-0.85	-0.27
CC(Oc1cccc(Cl)c1)C(=O)N1CCc2ccccc21 (stereo not drawn)	-1.29	-1.34	-1.29
Cc1cc(NC(=O)NCCN2CCC(NS(=O)(=O)c3ccc(C(F)(F)F)cc3)C2)c2ccccc2n1 (stereo not drawn)	11.8	11.8	7.4
Cc1c(Cn2ncc(N3CCC(N)CC3)c(Cl)c2=O)cccc1NC(=O)Nc1ccc(-c2ccccc2)cc1	3.52	4.24	5.11
Cn1cccc1C(=O)Nc1cccc(-c2nn3ccccc3c2-c2ccnc(Nc3ccc4c(c3)OCCO4)n2)c1	4.74	9.05	-1.17
NC(=O)c1ccc(NCC(=O)Nc2cccc(-c3cccc(-c4nc5cc(F)ccc5[nH]4)c3)c2)cc1	-0.29	1.39	-1.25
COc1ccc(Nc2nc(NN=Cc3cc(Br)c(O)cc3O)nc(Nc3ccc([N+](=O)[O-])cc3)n2)cc1	0.58	0.96	1.09
c1ccc(CN2CCC(NCc3ccc(-c4ccc(CNCc5cccnc5)cn4)cc3)CC2)cc1	3.27	2.84	3.77
Clc1ccc(CNc2nc(NCCc3c[nH]cn3)nc(NC3CCCCC3)n2)cc1	0.15	-1.21	-0.72
COc1cc(NC(=O)c2sc(-c3ccc(Cl)cc3)cc2NC(=O)c2cccc(N(C)C)c2)ccc1OCCN1CCCC1	0.3	0.22	0.53
CCS(=O)(=O)c1ccc(OC)c(Nc2nccc(-c3c(-c4cccc(NC(=O)c5c(F)cccc5F)c4)nn4ncccc34)n2)c1	6.13	3.41	2.02
COc1ccc(-c2cc3ncn(CC(=O)N4CCN(c5cccc(OC)c5)CC4)c(=O)c3s2)cc1	2.19	3.48	2.45
COc1ccc(C(=O)C2CC2CN(C)CC(O)c2cc(C)c(OC)cc2C)cc1 (stereo not drawn)	8.26	7.67	6.57
O=S(=O)(c1c(Cl)cccc1Cl)N1CCCCC(c2ccc(C(F)(F)F)cc2)=N1	2.16	4.23	4.51
COc1ccccc1N1CCN(CCCCN(C(=O)Nc2cccc(Cl)c2)C(=O)Nc2cccc(Cl)c2)CC1	10.6	8.66	10.6
O=C(/C=C/c1ccc(Cl)c(Cl)c1)N1CCC(CN2CCC(c3c[nH]c4ncccc34)CC2)CC1	4.3	3.52	2.38
N#Cc1cccc(NC(=O)Nc2cccc(-c3cccc(-c4nc5ccccc5[nH]4)c3)c2)c1	5.25	5.22	3.75
CCN(CC)Cc1cccc(-c2cc3c(-c4ccc(C(=O)O)c(C(C)C)c4)ccnc3[nH]2)c1OC	12	8.43	7.3
O=C(NCc1cccc(F)c1)c1ccc(O)c(-c2cc(Cl)cc(Cl)c2)c1	4.04	3.75	4.34
COc1ccccc1N1CCN(C(C(=O)NCc2cccc(F)c2)c2ccc(C)cc2)CC1 (stereo not drawn)	2.99	3.56	-1.92
O=C(Nc1ccc(F)cc1)c1ccc(C(=O)NC2CCN(CC3CCCCC3)CC2)cc1	19.2	16.6	11.7
CC(C)(C)c1ccc(NC(=O)c2ccc(CN3CCCN(Cc4ccsc4)CC3)cc2)cc1	9.06	10.4	11.9

Structure (SMILES)	inhibition [1] [%]	inhibition [2] [%]	inhibition [3] [%]
COc1ccc(Nc2cc(C)c3cc(NC(=O)c4ccncc4)ccc3n2)cc1	0.86	2.43	0.74
Cc1cc(CN2CCC(N3CC(c4ccccc4)(c4ccccc4)OCC3=O)C2)ccc1O (stereo not drawn)	0.59	0.87	-3.65
Nc1ncc(-c2ccsc2)c2ccc(-c3ccc4cn[nH]c4c3)cc12	3.11	1.38	5.29
CNc1ccc(CNCc2ccc(-c3ccc(-c4nc5cc(C(F)(F)F)ccc5[nH]4)cc3)cc2)cc1	0.54	-1.86	9.71
COc1ccccc1CCNc1nc(C)cc(N[C@@H](Cc2ccccc2)C(=O)NCc2cccc(F)c2)n1	5.91	1.53	5.51
Cc1nn(-c2cccc(Cl)c2)c2c1C(C(=O)c1ccc3c(c1)OCO3)CC(=O)N2 (stereo not drawn)	-2.6	-0.95	-2.87
O=C(NCCCN1CCCCC1)c1cccc(Nc2nccc(Nc3ccc(Oc4ccccc4)cc3)n2)c1	-2.69	-2.52	-2.53
COc1ccc(-c2nc3ccc(C)nc3nc2-c2ccc(OC)cc2)cc1	5.17	3.91	3.89
Nc1nccc2ccc(-c3cccnc3)cc12	3.94	5.14	4.83
O=C(Nc1nc(-c2cc(F)ccc2F)cs1)c1cncc(Br)c1	4.6	1.79	1.42
O=C(CCc1c[nH]cn1)Nc1cccc(-c2ccc(-c3nc4cc(F)ccc4[nH]3)s2)c1	10.2	7.95	9.84
CN1CC[C@@H](Oc2cc(NC(=O)Nc3ccc(Cl)c(C(F)(F)F)c3)ccc2Cl)C1	0.88	0.12	0.51
CCOc1cc(C)ccc1C1CCN(CCCCNC(=O)c2ccc(-c3ccc(C(F)(F)F)cn3)cc2)CC1	10.4	9.74	7.82
CC(=O)N1N=C(c2cccs2)Sc2c1nc(-c1ccc(Cl)cc1)n2C(C)=O	11.9	12.2	11.9
Cc1cc(O)c(CN(C)Cc2ccc3c(c2)OCO3)cc1C(C)C	-0.84	-1.41	0.04
CCCCCCN1CCC(NCc2cccc([N+](=O)[O-])c2)CC1	3.72	5.68	4.96
NCCNc1ccnc2cc(Cl)ccc12	0.54	1.61	1.05
O=S(=O)(c1ccccc1Cl)N1CCCCC(c2ccc(C(F)(F)F)cc2)=N1	1.24	2.48	-2.05
FC(F)(F)c1ccc2c(NN=Cc3cccc(Cl)c3)ccnc2c1	5.93	5.5	3.57
COc1ccc2c(=NN=Cc3c(OC)ccc4ccccc34)cc(C)[nH]c2c1	2.05	2.99	4.08
COC(=O)C(NC(=O)c1ccc(-c2ccc(-c3nc4ccccc4[nH]3)s2)cc1)c1ccc(O)cc1 (stereo not drawn)	3.31	2.37	3.11
Cc1ccc(NC(=O)c2ccc(C(=O)NC3CCN(CC4CCCCC4)CC3)cc2)cc1	2.26	3.07	1.65
Cc1nnc(Sc2ncnc3scc(-c4ccc(F)cc4)c23)s1	2.38	3.03	1.02
